High-throughput results (PubChem)
TDP-43 yeast inh = qHTS of TDP-43 Inhibitors; Potency, µM (series often up to 46.1 µM), for the others: top-dose growth rescue (activation), hits mostly activators; TDP-43 expressing yeast growth rescue, BacTiter-Glo, 24 h; actives 1.8% (n = 410,000); note: % of control where 0% means no effect; nearly all actives have a fitted effect of over 50% in size
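Growth rescue of TDP-43-toxic yeast measured as ATP luminescence (BacTiter-Glo). Cells grown to mid-log in raffinose, induced in galactose at OD600=0.02, exposed to compound 24 hr at 30 deg C.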
FUS suppressor = qHTS for Suppressors of FUS Proteinopathy: Primary screen using FUS-linked yeast assay; actives 0.24% (n = 390,000); S. cerevisiae FUS-expressing, growth rescue, OD600, 24 h; Potency, µM (titrated, usually from 76.6 µM), hits mostly activators; AID 1347120, 2019;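 note: plate controls were DMSO vehicle for no effect and reference control for full effect; nearly all actives have a fitted effect of over 55% in size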
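Quantitative HTS measuring growth restoration of FUS-toxic yeast. Galactose-induced cells (OD 0.005) were exposed 24hr at 30C to compounds at several concentrations, then absorbance at 600 nm was recorded.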
aSyn yeast inh = qHTS of alpha-syn Inhibitors; Yeast expressing alpha-synuclein, growth rescue, BacTiter-Glo, 24 h; Potency, µM (highest dose often 46.1 µM), without a hit: at the highest dose growth rescue (activation), usual class: activators; actives 0.14% (n = 370,000); AID 652106, 2013; note: % of control where 0% means no effect; nearly all actives have a fitted effect of over 65% in size
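Screening used galactose-induced yeast with toxic alpha-synuclein levels, exposed to compound for 24 hr at 30 deg C. Cell growth, read with BacTiter-Glo luminescence, gave the measured signal.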
Abeta yeast res = qHTS for compounds that reverse cellular toxicity of Amyloid beta (A-beta) peptide in yeast: Primary Screen | actives 0.063% (n = 410,000) | yeast expressing A-beta42, growth rescue, OD600, 48 h; response scale: 0% DMSO, 100% iron-clioquinol control | Potency, µM (top dose mostly 46.1 µM), hits mostly activators; note: nearly all actives have a fitted effect of over 55% in size
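Yeast A-beta toxicity model in growth medium with pinned compounds, 48 h at 30 C; growth read as absorbance at 600 nm. Normalized to FeCl3/clioquinol equimolar mix (positive) and DMSO (negative).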
Starred values were filed as active, the others as inactive; i = inactive; u = inconclusive; x = not tested or not shown; ! = not active in a repeat; [ ] = remark or other dose. Hits are enriched below; roughly 2.1% of the tested compounds scored in any of these assays. Calls come from the whole dose curve; as a rule, active = well fitted curve in the direction sought with a large enough effect; inconclusive = small, poorly fitted or top-dose-only effect, or another doubt; inactive = no such curve, though single readings can be large; an effect the other way counts as inactive or inconclusive. Potency is the fitted concentration of half-maximal effect.

SMILES	TDP-43 yeast inh	FUS suppressor	aSyn yeast inh	Abeta yeast res
O=C(OCC1CCCO1)c1ccc2c(c1)N(Cc1cccc(Cl)c1)C(=O)c1ccccc1S2(=O)=O (stereo not drawn)	-4%	i	x	i
CNc1cncc(-c2c(OC)cccc2OC)n1	4%	i	-4%	i
CCn1c2ccccc2c2nc3ccccc3nc21	10µM*	i	-5%	i
O=C(CSc1ncccn1)NCc1ccc(F)cc1	16µM*	i	-1%	i
CC(=O)Nc1nonc1-c1nnc(SCC(=O)Nc2cccc(C)c2C)n1-c1ccccc1	21%[9.22 µM]	i	x	i
O=C(N/N=C/c1cc(Cl)ccc1O)c1ccccc1Br	13µM*	i	14µM*	u
CCC/C=N/Nc1nnc(Cc2ccccc2)c(=O)[nH]1	-6%	i	0%	i
CC(C)(C)C(=O)NC(=S)NNC(=O)C(c1ccccc1)c1ccccc1	u	i	18µM*	u
COC1=CC(=O)OC12CCCCC2	16%	i	1%	i
O=C(COc1ccccc1C(=O)NCc1ccccc1)Nc1ccc(I)cc1	x	i	x	x
O=C(NCC1CCCO1)c1cc2c([nH]c3ccccc32)c(-c2cccc(Br)c2)n1 (stereo not drawn)	10µM*	u	16%	i
Cc1ccc(-c2ccccc2)n1-c1ccc(C(=O)O)cc1	13µM*	i	-26%	i
Cc1cccc2cc3c(N)c(C#N)sc3nc12	3.2µM*	i	u	i
O=C(c1cc(COc2ccc(F)cc2Cl)on1)N1CCSCC1	u	i	7%	i
CCc1cccc(C)c1NS(=O)(=O)c1c(C(=O)N2CCC(C)CC2)c(C)n(C)c1C	26%	u	x	i
Cc1cc(C)cc(-n2c(C)nc3cc(C(=O)O)ccc32)c1	13µM*!	i	-1%	i
O=C(N(c1ccccc1)c1ccccc1)N(c1ccccc1)c1ccccc1	6%	i	16%	i
Cc1cc(-c2nnc3n2N=C(c2ccccc2Br)CS3)n[nH]1	1%	i	-1%	u
CCOc1ccccc1C(=O)Nc1cc(Cl)ccc1O	2.8µM*	i	-35%	i
CCn1cc(C(=O)OCC(=O)c2cc(C)n(-c3ccc(OC(F)F)cc3)c2C)c(=O)c2ccc(C)nc21	13µM*	x	0%	i
COC(=O)c1cc(OC)c(OC)cc1NC(=S)Nc1cccc(C(C)=O)c1	-6%	i	-7%	i
C[C@@H]1CC=C[C@@H]2[C@H]1C(=O)N(Cc1ccccc1)[C@H]2c1ccccc1Br	11µM*	i	-12%	i
O=C(CCn1c(=O)c2cccn2c2cccnc21)N1CCN(c2ccc(F)cc2)CC1	13µM*	i	x	i
COc1cccc(-c2sc3ccc(OC)cc3c2C#CCC(C)O)c1 (stereo not drawn)	25µM*	u	-1%	i
CC(=O)c1ccc(N2CCC(c3cc(-c4ccc(Cl)cc4)n[nH]3)CC2)c([N+](=O)[O-])c1	16µM*	i	4%	i
SMILES	TDP-43 yeast inh	FUS suppressor	aSyn yeast inh	Abeta yeast res
CCOC(=O)c1cc(C#N)c(SC(C(=O)N2CCCCC2)c2ccccc2)nc1C (stereo not drawn)	x	x	12%	x
CC(C)(C)C1CCC(C(=O)OCC(=O)c2ccc[nH]2)CC1 (stereo not drawn)	18µM*	i	4%	i
COc1ccc(NC(=O)C(c2ccc(C)cc2)N(C)C(=O)Cc2cccs2)cc1 (stereo not drawn)	13µM*	i	12%	u
Cc1ccc(-c2noc(CSc3nnc(C)n3-c3ccc(C)c(C)c3)n2)cc1	35µM*	i	x	i
C#CCOC(=O)c1cc(Cl)c(=O)n(Cc2ccc(Cl)cc2Cl)c1	20µM*	i	8%	i
CCN(CC)CCN(C(=O)c1ccco1)c1nc2cc(C)cc(C)c2s1	2%	i	x	i
COc1ccc(C2c3c(n(C)c4ccccc34)C(=O)N2CC(=O)Nc2ccccc2Cl)cc1 (stereo not drawn)	2%	u	x	i
Cc1cccc(C)c1NC(=O)[C@@H]1CC(=O)O[C@@H]1c1ccccc1	x	i	x	x
Cc1nc(SCC(=O)Nc2ccc(Cl)cc2C(F)(F)F)[nH]c(=O)c1Cc1ccccc1	28%	i	x	i
CCN(c1ccccc1)c1ncnc2c1cnn2-c1ccc(C)cc1C	u	i	x	i
Cc1ccc(CCNC(=O)CCCn2c(=O)c3cccn3c3ccc(F)cc32)cc1	35µM*	i	x	i
C=CCn1c(SCC)nc2ccccc2c1=O	x	x	0%	x
Cc1ccc(C)c(N2CCN(Cc3csc(C)c3)CC2)c1	18%	i	x	i
COc1cccc(NC(=O)Cn2cc(C(=O)c3ccco3)c3ccccc32)c1	0%	i	x	i
O=C(COC(=O)/C=C/c1ccc(F)cc1)NCc1ccc2c(c1)OCO2	-12%	i	-6%	i
CC(C)[C@@H]1CC[C@@H](C)C[C@@H]1P(=O)(c1ccccc1)c1ccccc1	x	x	2%	x
CCc1ccccc1NS(=O)(=O)c1ccc(-c2coc(C)n2)cc1	13µM*	i	0%	i
Cc1ccc(NC(=O)Cn2ncn3c(cc4ccccc43)c2=O)c(C)c1	12%	32µM*!	0%	i
O=C(CSc1nc(=O)n(Cc2ccncc2)c2c1CCC2)Nc1cccc(F)c1	13%	i	x	i
COc1ccc(CCn2c(=O)c3cccnc3n(CC(=O)Nc3c(C)cccc3C)c2=O)cc1OC	18%	i	x	i
O=C1[C@@H]2CSC(c3ccc(Cl)cc3)N2C(=O)N1c1ccccc1 (stereo partly drawn)	35µM*	i	x	i
O=S(=O)(Nc1ccc2c(c1)OCO2)c1cccc(Br)c1	13µM*	x	10%	i
COc1ccccc1C/C(N)=N/OC(=O)c1cccs1	u	i	-48%	i
Cc1c(C(=O)Nc2cccnc2)oc2ccc(Br)cc12	8.9µM*	i	-11%	i
CC(=O)c1cnc2nc(SCc3ccc(Cl)cc3)nn2c1C	14µM*	i	12%	i
SMILES	TDP-43 yeast inh	FUS suppressor	aSyn yeast inh	Abeta yeast res
Cc1ccc(-c2nc3c4ccccc4ccn3c2Cc2ccccc2)cc1	0%	u	0%	i
O=C(Nc1ccccc1)O/N=C/c1ccc(F)cc1	10µM*	i	-13%	i
O=C(COc1ccccc1)Nc1nnc(-c2ccccc2Cl)o1	0%	i	8%	i
O=C(CSc1nc2ccsc2c(=O)n1-c1ccc(Br)cc1)NCc1ccc(Cl)cc1	15%	i	3%	i
COc1ccc(OC)c(NC(=O)c2ccc(OC3CSC3)cc2)c1	13µM*	i	-10%	u
CCN(CC)C(=O)[C@H]1C[C@H](CC(=O)NCC23CC4CC(CC(C4)C2)C3)C(=O)N2CCc3c([nH]c4ccc(Cl)cc34)[C@]12C	20µM*	i	u	i
O=C(NCc1ccc(Cl)c(Cl)c1)c1cc(C2CCCCN2C(=O)CCc2ccccc2)on1 (stereo not drawn)	8%	u	u	i
COc1cc(NC(=O)CC2C(=O)OCCN2Cc2ccccc2)cc(OC)c1 (stereo not drawn)	25µM*	i	x	i
Cc1cccc(NC(=O)c2cc(-c3ccc4c(c3)OCCO4)on2)c1	-11%	i	x	i
